# Measurements from PubChem BioAssay (EPA / NIEHS).
# Active and inactive are the calls of the source. How the source made its calls: active means hit-call score of the fitted dose curve at least 0.9, where 1 is the maximum; inactive means score below 0.9.
# Biological target: Retinoic acid receptor alpha (Homo sapiens) (UniProt P10276)
# Experiment: ATG_DR5_RAR_CIS: Attagene CIS-FACTORIAL HepG2 Assay for human Retinoic Acid Receptor Alpha (RARE), DR5 submotif (AID 2282934);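 on AC50: reporter responds to endogenous RAR alpha beta and gamma in HepG2 not RARA alone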
# Conditions: HepG2 Attagene cis-factorial RARE DR5 reporter, mRNA; actives raise or lower the signal
# In short: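 HepG2, transient cis-reporter transfection, 24 h exposure. mRNA readout: RT-PCR, FAM label, HpaI cut, capillary electrophoresis. DMSO baseline, gain/loss fitting.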
# Sequence of Retinoic acid receptor alpha (Homo sapiens) (P10276 whole entry, looked up): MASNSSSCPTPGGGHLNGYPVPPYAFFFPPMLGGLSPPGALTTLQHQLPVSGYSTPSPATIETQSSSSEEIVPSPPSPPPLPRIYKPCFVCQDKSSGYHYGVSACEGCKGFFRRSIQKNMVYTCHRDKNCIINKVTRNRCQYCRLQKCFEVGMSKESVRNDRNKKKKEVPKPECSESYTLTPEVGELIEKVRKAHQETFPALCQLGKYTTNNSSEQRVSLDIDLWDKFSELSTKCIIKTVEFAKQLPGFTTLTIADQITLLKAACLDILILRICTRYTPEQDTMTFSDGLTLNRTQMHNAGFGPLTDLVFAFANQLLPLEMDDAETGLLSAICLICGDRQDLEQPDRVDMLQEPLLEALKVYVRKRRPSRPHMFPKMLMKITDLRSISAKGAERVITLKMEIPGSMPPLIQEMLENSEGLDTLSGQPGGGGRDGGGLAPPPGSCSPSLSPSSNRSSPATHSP
Structure (SMILES),outcome,AC50
CN1COCN(Cc2cnc(Cl)s2)C1=N[N+](=O)[O-],inactive,–
O=C(O)c1cc(Oc2ccc(C(F)(F)F)cc2Cl)ccc1[N+](=O)[O-],inactive,–
Nc1c(Cl)cc([N+](=O)[O-])cc1Cl,inactive,–
CSc1nc(NC(C)C)nc(NC(C)C)n1,–,21.9 µM (active)
CCOP(=S)(OCC)OC(Cl)C(Cl)(Cl)Cl (stereo unspecified),inactive,–
CC1=NNC(=O)N(/N=C/c2cccnc2)C1,inactive,–
CCC(=O)Nc1ccc(Cl)c(Cl)c1,inactive,–
COc1cccc(C(=O)NN(C(=O)c2cc(C)cc(C)c2)C(C)(C)C)c1C,inactive,–
CCCSP(=O)(OCC)Oc1ccc(Br)cc1Cl (stereo unspecified),inactive,–
COc1ccc(C(=CC(=O)N2CCOCC2)c2ccc(Cl)cc2)cc1OC,inactive,–
S=C1NCCN1,inactive,–
CCOP(=S)(OCC)Oc1ccc([N+](=O)[O-])cc1,inactive,–
Nc1nc(N)nc(NC2CC2)n1,inactive,–
CCCSP(=O)(OCC)SCCC,inactive,–
FC(F)C(F)(F)OCC(Cn1cncn1)c1ccc(Cl)cc1Cl (stereo unspecified),–,13 µM (active)
N#CSCSC#N,inactive,–
COP(=O)(OC)C(O)C(Cl)(Cl)Cl (stereo unspecified),inactive,–
Cc1ccn2nc(S(=O)(=O)Nc3c(F)cccc3F)nc2n1,inactive,–
CCCCOC(=O)c1ccccc1C(=O)O,inactive,–
CCCOc1nn(C(=O)NS(=O)(=O)c2ccccc2C(=O)OC)c(=O)n1C,inactive,–
C[N+]1(C)CCCCC1,inactive,–
CC(C)N(C(=O)SCC(Cl)=C(Cl)Cl)C(C)C,–,29.1 µM (active)
CCOP(=S)(OCC)Oc1ccc2c(C)c(Cl)c(=O)oc2c1,–,1.59 µM (active)
CCc1cccc(CC)c1N(COC)C(=O)CCl,inactive,–
CCOC(=O)COc1cc(-c2nn(C)c(OC(F)F)c2Cl)c(F)cc1Cl,inactive,–

# Biological target: Transcription factor E2F1 (Homo sapiens) (UniProt Q01094)
# Experiment: ATG_E2F_CIS: Attagene CIS-FACTORIAL HepG2 Assay for human E2F Transcription Factor 1 (AID 2282935)
# Conditions: HepG2 Attagene cis-reporter, E2F reporter RNA transcripts; actives raise or lower the signal
# In short: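 Fluorescent RT-PCR products, digested with HpaI for 2 h at 37 C, are separated by capillary electrophoresis. Source RNA comes from transfected HepG2 cultures treated for 24 h.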
# Sequence of Transcription factor E2F1 (Homo sapiens) (Q01094 whole entry, looked up): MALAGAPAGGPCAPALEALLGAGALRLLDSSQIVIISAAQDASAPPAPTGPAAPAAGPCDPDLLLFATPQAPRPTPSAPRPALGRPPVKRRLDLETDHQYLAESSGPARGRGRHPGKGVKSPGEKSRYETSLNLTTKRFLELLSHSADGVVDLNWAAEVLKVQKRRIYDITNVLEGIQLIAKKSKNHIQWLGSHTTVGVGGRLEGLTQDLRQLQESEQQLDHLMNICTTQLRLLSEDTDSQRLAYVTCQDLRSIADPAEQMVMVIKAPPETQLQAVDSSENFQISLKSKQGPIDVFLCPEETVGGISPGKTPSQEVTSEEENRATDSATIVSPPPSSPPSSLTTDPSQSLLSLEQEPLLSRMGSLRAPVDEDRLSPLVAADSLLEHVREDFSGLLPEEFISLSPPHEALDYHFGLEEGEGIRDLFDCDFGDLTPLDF
row,Structure (SMILES),outcome
1,CN1COCN(Cc2cnc(Cl)s2)C1=N[N+](=O)[O-],inactive
2,O=C(O)c1cc(Oc2ccc(C(F)(F)F)cc2Cl)ccc1[N+](=O)[O-],inactive
3,Nc1c(Cl)cc([N+](=O)[O-])cc1Cl,inactive
4,CSc1nc(NC(C)C)nc(NC(C)C)n1,inactive
5,COP(=O)(NC(C)=O)SC (stereo unspecified),inactive
6,CCOP(=S)(OCC)OC(Cl)C(Cl)(Cl)Cl (stereo unspecified),inactive
7,COc1cc(OC)nc(Sc2cccc(Cl)c2C(=O)O)n1,inactive
8,CC1=NNC(=O)N(/N=C/c2cccnc2)C1,inactive
9,CCC(=O)Nc1ccc(Cl)c(Cl)c1,inactive
10,COc1cccc(C(=O)NN(C(=O)c2cc(C)cc(C)c2)C(C)(C)C)c1C,inactive
11,CCCSP(=O)(OCC)Oc1ccc(Br)cc1Cl (stereo unspecified),inactive
12,COc1ccc(C(=CC(=O)N2CCOCC2)c2ccc(Cl)cc2)cc1OC,inactive
13,S=C1NCCN1,inactive
14,CC(C)[C@H](C(=O)O[C@H](C#N)c1cccc(Oc2ccccc2)c1)c1ccc(Cl)cc1,inactive
15,CCOP(=S)(OCC)Oc1ccc([N+](=O)[O-])cc1,inactive
16,Nc1nc(N)nc(NC2CC2)n1,inactive
17,CCCSP(=O)(OCC)SCCC,inactive
18,FC(F)C(F)(F)OCC(Cn1cncn1)c1ccc(Cl)cc1Cl (stereo unspecified),inactive

row,Structure (SMILES),outcome
1,CC1(C(=O)Nc2ccc(O)c(Cl)c2Cl)CCCCC1,inactive
2,CN(C)[C@@H]1C(=O)C(C(N)=O)=C(O)[C@@]2(O)C(=O)C3=C(O)c4c(O)cccc4[C@@](C)(O)[C@H]3[C@H](O)[C@@H]12,inactive
3,CNC(=O)Oc1cccc2c1OC(C)(C)O2,inactive
4,CSC1=N[C@@](C)(c2ccccc2)C(=O)N1Nc1ccccc1,inactive
5,CC(C)=CC1C(C(=O)OCN2C(=O)C3=C(CCCC3)C2=O)C1(C)C (stereo unspecified),inactive
6,CC[C@H](C)[C@H]1O[C@]2(C=C[C@@H]1C)C[C@@H]1C[C@@H](C/C=C(\C)[C@@H](O[C@H]3C[C@H](OC)[C@@H](O[C@H]4C[C@H](OC)[C@@H](NC)[C@H](C)O4)[C@H](C)O3)[C@@H](C)/C=C/C=C3\CO[C@@H]4[C@H](O)C(C)=C[C@@H](C(=O)O1)[C@]34O)O2,inactive
7,N#CSCSC#N,inactive
8,COP(=O)(OC)C(O)C(Cl)(Cl)Cl (stereo unspecified),inactive
9,Cc1ccn2nc(S(=O)(=O)Nc3c(F)cccc3F)nc2n1,inactive
10,CCC(CC)Nc1c([N+](=O)[O-])cc(C)c(C)c1[N+](=O)[O-],inactive
11,CCCCOC(=O)c1ccccc1C(=O)O,inactive
12,CCCOc1nn(C(=O)NS(=O)(=O)c2ccccc2C(=O)OC)c(=O)n1C,inactive
13,C[N+]1(C)CCCCC1,inactive
14,CC(C)N(C(=O)SCC(Cl)=C(Cl)Cl)C(C)C,inactive
15,CCOP(=S)(OCC)Oc1ccc2c(C)c(Cl)c(=O)oc2c1,inactive
16,CCc1cccc(CC)c1N(COC)C(=O)CCl,inactive
17,CCOC(=O)COc1cc(-c2nn(C)c(OC(F)F)c2Cl)c(F)cc1Cl,inactive
18,CCOP(=O)(OCC)Oc1cc(C)nc(C(C)C)n1,inactive
